According to publication PMC5540273 (PLoS ONE, 2017):

Legend:
Conditions in all cases: concentration: 1 μM, replicates: in singlicate; n = 1
CSK = test system: CSK
CSNK1A1L = test system: CSNK1A1L
CSNK1A1 = test system: CSNK1A1
CSNK1D = test system: CSNK1D
CSNK1E = test system: CSNK1E
CSNK1G1 = test system: CSNK1G1
CSNK1G2 = test system: CSNK1G2
CSNK1G3 = test system: CSNK1G3
CSNK2A1 = test system: CSNK2A1
CSNK2A2 = test system: CSNK2A2
CTK = test system: T1, CTK
T1 construct: gene MATK

DAPK1 = test system: DAPK1
DAPK2 = test system: DAPK2
DAPK3 = test system: DAPK3
DCAMKL1 = test system: T2, DCAMKL1
T2 construct: gene DCLK1

DCAMKL2 = test system: T3, DCAMKL2
T3 construct: gene DCLK2

DCAMKL3 = test system: T4, DCAMKL3
T4 construct: gene DCLK3

DDR1 = test system: DDR1
DDR2 = test system: DDR2
DLK = test system: T5, DLK
T5 construct: gene MAP3K12
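Note: KINOMEscan kinase panel screen.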

SMILES | %Inh (CSK) [%] | %Inh (CSNK1A1L) [%] | %Inh (CSNK1A1) [%] | %Inh (CSNK1D) [%] | %Inh (CSNK1E) [%] | %Inh (CSNK1G1) [%] | %Inh (CSNK1G2) [%] | %Inh (CSNK1G3) [%] | %Inh (CSNK2A1) [%] | %Inh (CSNK2A2) [%] | %Inh (CTK) [%] | %Inh (DAPK1) [%] | %Inh (DAPK2) [%] | %Inh (DAPK3) [%] | %Inh (DCAMKL1) [%] | %Inh (DCAMKL2) [%] | %Inh (DCAMKL3) [%] | %Inh (DDR1) [%] | %Inh (DDR2) [%] | %Inh (DLK) [%]
COc1ccc(-c2coc3ccc(-c4nnc(C)o4)cc23)cc1 | 0 | 0 | 0 | 0 | 0 | 4 | 1 | 0 | 0 | 15 | 0 | 0 | 1 | 0 | 15 | 0 | 13 | 0 | 0 | 0
O=C1NC(=O)C(c2ccc(Cl)cc2)=C1Nc1ccc(O)cc1 [SB-340867] | 0 | 2 | 0 | 0 | 0 | 0 | 0 | 32 | 0 | 0 | 0 | 0 | 0 | 0 | 0 | 0 | 0 | 0 | 0 | 0
COc1cccc(NC(=O)Nc2ccc(C)c(-c3ccc(C(=O)Nc4ccncc4)cc3)c2)c1 [GSK1398474] | 0 | 0 | 0 | 31 | 42 | 8 | 25 | 34 | 0 | 10 | 0 | 28 | 8 | 0 | 1 | 7 | 0 | 94.2 | 36 | 6
Fc1ccc(-c2nc[nH]c2-c2ccncc2)cc1 [SB-217360] | 6 | 24 | 93.3 | 91.9 | 97.7 | 5 | 0 | 5 | 0 | 0 | 31 | 0 | 0 | 8 | 29 | 0 | 0 | 9 | 34 | 0
Cc1ccc(NC(=O)Nc2ccc(Cl)c(C(F)(F)F)c2)cc1-c1ccc(C(=O)Nc2ccncc2)cc1 [GSK1398470] | 0 | 9 | 22 | 7 | 7 | 11 | 24 | 21 | 21 | 0 | 0 | 8 | 21 | 0 | 0 | 11 | 5 | 97.3 | 63 | 0
Cc1ccccc1-c1cc(-c2c[nH]nc2-c2ccccn2)ccn1 [GW680061] | 0 | 7 | 12 | 24 | 16 | 2 | 0 | 1 | 13 | 0 | 0 | 0 | 0 | 25 | 0 | 6 | 12 | 79 | 5 | 32
COC(=O)C(Cc1ccccc1)NC(=O)NC1CCN(c2ccnc(Nc3ccc(F)cc3)n2)C1 (stereo not drawn) [GSK1379714] | 0 | 2 | 5 | 7 | 7 | 0 | 13 | 11 | 0 | 14 | 0 | 25 | 12 | 28 | 7 | 0 | 8 | 75 | 47 | 48
COc1nccc(-c2c(-c3ccc(F)cc3)ncn2CCCN2CCOCC2)n1 [SB-282852] | 0 | 45 | 44 | 31 | 29 | 0 | 0 | 53 | 0 | 9 | 22 | 5 | 0 | 22 | 35 | 0 | 11 | 0 | 35 | 18
CCn1c(-c2ccccc2)nc2cnccc21 [SB-733416] | 0 | 11 | 0 | 2 | 24 | 0 | 0 | 11 | 0 | 1 | 6 | 0 | 0 | 18 | 15 | 1 | 33 | 16 | 13 | 16
Cc1ccc(NC(=O)c2ccc(Cl)cc2)cc1-c1ccc(C(=O)Nc2ccncc2)cc1 [GSK1398467] | 0 | 14 | 0 | 18 | 11 | 8 | 9 | 22 | 0 | 0 | 0 | 12 | 0 | 34 | 3 | 0 | 0 | 89 | 36 | 0
CCc1ccc(-c2ccc3c(c2)-c2n[nH]cc2S(=O)(=O)N3C)cc1 | 0 | 0 | 0 | 32 | 0 | 0 | 0 | 0 | 0 | 0 | 0 | 24 | 7 | 0 | 34 | 0 | 13 | 0 | 9 | 0
O=C(Nc1n[nH]c2nc(-c3cccs3)c(Br)cc12)C1CCCC1 [SB-743341] | 9 | 13 | 27 | 0 | 0 | 0 | 0 | 0 | 10 | 17 | 49 | 0 | 3 | 3 | 0 | 7 | 22 | 27 | 0 | 0
CNC(=O)c1ccc(C)c(-n2c(C)cc(OCc3ccc(F)cc3F)c(Br)c2=O)c1 | 0 | 0 | 4 | 0 | 6 | 0 | 0 | 25 | 0 | 0 | 0 | 0 | 0 | 0 | 0 | 0 | 0 | 0 | 0 | 0
CC(C)c1cc(-c2ccc3c(N)n[nH]c3c2)nc(N)n1 [GSK2250882] | 0 | 0 | 0 | 0 | 7 | 10 | 0 | 25 | 0 | 10 | 0 | 9 | 6 | 25 | 2 | 0 | 0 | 0 | 4 | 21
COc1ccc(CSc2nnc(-c3ccc4c(c3)CCO4)o2)cc1 | 0 | 3 | 0 | 0 | 0 | 0 | 0 | 0 | 0 | 0 | 0 | 0 | 18 | 0 | 0 | 0 | 0 | 0 | 15 | 0
CC(C)c1ccc(O)cc1Nc1ccnc2ccc(C(F)(F)F)cc12 [GW482059] | 0 | 11 | 0 | 0 | 0 | 0 | 0 | 9 | 7 | 0 | 8 | 5 | 0 | 0 | 0 | 0 | 0 | 18 | 0 | 17
O=C(Nc1n[nH]c2nc(-c3ccco3)c(Br)cc12)C1CCN(Cc2ccccc2)C1.O=C(O)[C@H](O)[C@@H](O)C(=O)O (stereo not drawn) [SB-742034] | 11 | 8 | 21 | 28 | 0 | 4 | 32 | 0 | 22 | 37 | 71 | 0 | 28 | 17 | 14 | 7 | 20 | 0 | 0 | 0
CNc1nc(-c2ccc3c(N)n[nH]c3c2)cc(N2C[C@@H](C(=O)NC3CCCCC3)OC[C@H]2C)n1 [GSK2375584] | 1 | 16 | 66 | 41 | 38 | 2 | 4 | 26 | 1 | 8 | 0 | 26 | 34 | 40 | 24 | 0 | 31 | 15 | 36 | 37
COc1ccc(Nc2nccc(N3CCC(NC(=O)C(C)c4ccc(Cl)cc4)CC3)n2)cc1 (stereo not drawn) [GSK1379812] | 0 | 0 | 0 | 18 | 35 | 7 | 0 | 19 | 0 | 21 | 0 | 3 | 20 | 10 | 6 | 0 | 0 | 0 | 4 | 0
Cc1c(Cn2c(C)c(C)n3c(=O)cc(N4CCOCC4)nc23)cccc1C(F)(F)F [GSK2328680] | 0 | 10 | 0 | 24 | 20 | 0 | 0 | 21 | 2 | 5 | 0 | 0 | 0 | 3 | 0 | 21 | 5 | 0 | 11 | 14
Cc1ccccc1Cn1ccn2c(=O)cc(N3CCOCC3)nc12 [GSK2269905] | 0 | 0 | 0 | 4 | 28 | 0 | 0 | 22 | 0 | 0 | 0 | 0 | 0 | 0 | 0 | 7 | 4 | 0 | 0 | 0
